In PubChem BioAssay (NCATS):
Inconclusive results are not listed. Active and inactive are the calls of the source. Unless noted, calls follow the shape of the dose curve; as a rule, active = well fitted inhibition curve with a large enough effect; inconclusive = small, poorly fitted or top-dose-only effect; inactive = flat fitted curve, though single readings scatter.

How the values were obtained:
7G8 = experiment: qHTS profiling for inhibitors of Plasmodium falciparum proliferation (AID 504749); also: nearly all actives have a fitted effect of over 60% in size; also: potency is read from the fitted curve at half-maximal effect; settings: P. falciparum in erythrocytes, SYBR Green DNA, 72 h; series mostly up to 12.8 µM
In short: (§1)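 Parasite proliferation within erythrocytes, 72 h exposure. Endpoint: SYBR Green I fluorescence after overnight lysis at room temperature. Controls: 0.29 uM artemisinin, DMSO.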

ATS189 = experiment: as above; settings: P. falciparum in erythrocytes, SYBR Green DNA, 72 h; series mostly up to 12.8 µM
In short: as §1

CP297 = experiment: as above; settings: P. falciparum in erythrocytes, SYBR Green DNA, 72 h; series mostly up to 12.8 µM
In short: as §1

DFO2036 = experiment: as above; settings: P. falciparum in erythrocytes, SYBR Green DNA, 72 h; series mostly up to 12.8 µM
In short: as §1

DIV14 = experiment: as above; settings: P. falciparum in erythrocytes, SYBR Green DNA, 72 h; series mostly up to 12.8 µM
In short: as §1

DIV17 = experiment: as above; settings: P. falciparum in erythrocytes, SYBR Green DNA, 72 h; series mostly up to 12.8 µM
In short: as §1

GB4 = experiment: as above; settings: P. falciparum in erythrocytes, SYBR Green DNA, 72 h; series mostly up to 12.8 µM
In short: as §1

CP217 = experiment: as above; settings: P. falciparum in erythrocytes, SYBR Green DNA, 72 h; series mostly up to 12.8 µM
In short: as §1

CP215 = experiment: as above; settings: P. falciparum in erythrocytes, SYBR Green DNA, 72 h; series mostly up to 12.8 µM
In short: as §1

CP247 = experiment: as above; settings: P. falciparum in erythrocytes, SYBR Green DNA, 72 h; series mostly up to 12.8 µM
In short: as §1

CP250 = experiment: as above; settings: P. falciparum in erythrocytes, SYBR Green DNA, 72 h; series mostly up to 12.8 µM
In short: as §1

[1] = target: DNA dC->dU-editing enzyme APOBEC-3G (Homo sapiens) (UniProt Q9HC16); experiment: qHTS for inhibitors of Vif-A3G interactions: Validation (AID 588379)
Sequence of DNA dC->dU-editing enzyme APOBEC-3G (Homo sapiens) (Q9HC16 whole entry, looked up): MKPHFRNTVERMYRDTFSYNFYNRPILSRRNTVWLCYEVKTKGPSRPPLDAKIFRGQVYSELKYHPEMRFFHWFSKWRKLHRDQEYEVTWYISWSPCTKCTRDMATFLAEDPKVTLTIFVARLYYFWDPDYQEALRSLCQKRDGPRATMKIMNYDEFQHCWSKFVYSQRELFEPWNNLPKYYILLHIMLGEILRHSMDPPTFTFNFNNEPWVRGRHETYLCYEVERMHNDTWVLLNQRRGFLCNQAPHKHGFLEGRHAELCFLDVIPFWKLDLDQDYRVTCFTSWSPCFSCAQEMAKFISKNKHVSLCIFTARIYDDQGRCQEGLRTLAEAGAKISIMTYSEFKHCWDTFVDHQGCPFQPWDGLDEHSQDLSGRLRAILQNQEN
In short: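 HeLa cells stably expressing Vif and A3G-eYFP, 700 cells/well, incubated overnight at 37 deg C, then exposed to compound overnight at 37 deg C. Inhibition of Vif-mediated degradation read as increased yellow fluorescence (Ex 488/Em 500-530) by laser-scanning cytometry.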

[2] = target: Estrogen receptor (Homo sapiens) (UniProt P03372); experiment: qHTS assay for small molecule antagonists of estrogen receptor alpha signaling (AID 588513; active = well fitted curve in the direction sought with a large enough effect in the signal ratio, with a control signal flat, not every such curve was filed as active; the % refers to the signal ratio)
Sequence of Estrogen receptor (Homo sapiens) (P03372 whole entry, looked up): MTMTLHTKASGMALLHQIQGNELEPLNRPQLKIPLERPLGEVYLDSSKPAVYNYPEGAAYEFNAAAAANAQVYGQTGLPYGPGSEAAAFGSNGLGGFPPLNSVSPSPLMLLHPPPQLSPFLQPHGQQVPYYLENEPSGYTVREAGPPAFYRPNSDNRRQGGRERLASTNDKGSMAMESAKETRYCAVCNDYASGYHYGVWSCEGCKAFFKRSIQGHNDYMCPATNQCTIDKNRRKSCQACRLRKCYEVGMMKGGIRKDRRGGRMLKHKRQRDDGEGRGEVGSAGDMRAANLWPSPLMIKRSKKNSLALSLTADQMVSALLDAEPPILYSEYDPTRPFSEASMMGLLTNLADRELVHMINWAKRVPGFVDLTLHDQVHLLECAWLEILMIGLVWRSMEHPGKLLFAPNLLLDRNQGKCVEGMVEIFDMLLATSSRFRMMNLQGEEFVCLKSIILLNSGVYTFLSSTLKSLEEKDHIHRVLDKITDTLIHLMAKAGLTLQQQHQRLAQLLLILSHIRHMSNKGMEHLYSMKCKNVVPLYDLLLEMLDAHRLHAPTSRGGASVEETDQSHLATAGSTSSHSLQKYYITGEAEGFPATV
In short: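 Fluorescence from CCF4 substrate after 2 h at room temperature gave reporter activity; cells had been exposed to compound and 0.5nM 17-beta-estradiol for 18 h at 37 C. Hill-equation fitting yielded IC50 and maximal response.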

[3] = target: Estrogen receptor (Homo sapiens) (UniProt P03372); experiment: qHTS assay for small molecule agonists of estrogen receptor alpha signaling (AID 588514; calls by dose curve; also: nearly all actives have a fitted effect of over 70% in size)
In short: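 Cells were plated at 5000/well, incubated 4 hrs at 37 C, dosed with compound titration series, incubated 18 hrs at 37 C, loaded with CCF4 dye for 2 hrs at RT, then fluorescence was read.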

[4] = qHTS assay for small molecule antagonists of peroxisome proliferator-activated receptor delta signaling (AID 588535; active = well fitted inhibition curve with a large enough effect in the signal ratio, with a control signal flat, not every such curve was filed as active; the % refers to the signal ratio;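 as to max response: cells co-treated with a PPAR-delta agonist as stimulator during compound exposure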); settings: HEK293T PPARd-UAS-bla, beta-lactamase FRET ratio, 18 h; 460 nm channel
In short: (§2)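 Reporter: UAS-bla under PPAR-delta response element, HEK293T host. Medium: 2% charcoal/dextran FBS. Dosing: titration, 18 hrs, 37 C. Detection: CCF4, 2 hrs RT, 405 ex/460 and 530 em.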

[5] = target: Peroxisome proliferator-activated receptor delta (Homo sapiens) (UniProt Q03181); experiment: as above
Sequence of Peroxisome proliferator-activated receptor delta (Homo sapiens) (Q03181 whole entry, looked up): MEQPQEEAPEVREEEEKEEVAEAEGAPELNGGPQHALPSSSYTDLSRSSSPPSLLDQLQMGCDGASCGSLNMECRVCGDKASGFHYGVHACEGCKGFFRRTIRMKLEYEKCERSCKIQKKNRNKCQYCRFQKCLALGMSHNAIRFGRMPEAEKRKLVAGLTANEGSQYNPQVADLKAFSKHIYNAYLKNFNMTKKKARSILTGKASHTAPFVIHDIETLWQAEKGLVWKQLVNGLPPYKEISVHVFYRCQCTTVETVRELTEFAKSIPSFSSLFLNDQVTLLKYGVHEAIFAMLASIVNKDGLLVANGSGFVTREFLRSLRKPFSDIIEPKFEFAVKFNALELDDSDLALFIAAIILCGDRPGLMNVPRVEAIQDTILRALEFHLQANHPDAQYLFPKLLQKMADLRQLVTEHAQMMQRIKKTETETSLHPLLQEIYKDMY
In short: as §2

[6] = target: Peroxisome proliferator-activated receptor gamma (Homo sapiens) (UniProt P37231); experiment: qHTS assay for small molecule agonists of peroxisome proliferator-activated receptor gamma signaling (AID 588536; active = well fitted curve in the direction sought with a large enough effect in the signal ratio, with a control signal flat, not every such curve was filed as active; the % refers to the signal ratio)
Sequence of Peroxisome proliferator-activated receptor gamma (Homo sapiens) (P37231 whole entry, looked up): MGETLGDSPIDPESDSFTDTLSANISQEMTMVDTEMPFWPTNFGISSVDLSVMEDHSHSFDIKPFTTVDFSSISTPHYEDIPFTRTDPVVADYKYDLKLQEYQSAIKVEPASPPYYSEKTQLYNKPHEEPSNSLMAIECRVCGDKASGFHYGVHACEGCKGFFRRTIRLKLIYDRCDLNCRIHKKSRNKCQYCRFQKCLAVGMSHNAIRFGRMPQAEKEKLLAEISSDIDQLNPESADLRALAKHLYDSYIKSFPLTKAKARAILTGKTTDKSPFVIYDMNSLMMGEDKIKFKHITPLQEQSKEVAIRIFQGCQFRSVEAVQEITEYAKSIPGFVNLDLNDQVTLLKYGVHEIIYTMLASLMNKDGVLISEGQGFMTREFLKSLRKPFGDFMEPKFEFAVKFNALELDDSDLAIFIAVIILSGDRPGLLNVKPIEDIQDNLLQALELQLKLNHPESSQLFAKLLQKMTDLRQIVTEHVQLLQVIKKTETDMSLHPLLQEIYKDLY
In short: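 PPAR-gamma-UAS-bla HEK293 cells in medium with 1% charcoal/dextran-treated FBS were exposed to compounds for 16 h at 37 C. Beta-lactamase activity was read with CCF4 substrate (405 nm excitation, 460/530 nm emission).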

[7] = target: Peroxisome proliferator-activated receptor gamma (Homo sapiens) (UniProt P37231); experiment: qHTS assay for small molecule antagonists of peroxisome proliferator-activated receptor gamma signaling (AID 588537; active = well fitted inhibition curve with a large enough effect in the signal ratio, with a control signal flat, not every such curve was filed as active; the % refers to the signal ratio;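 also: reporter cells co-stimulated with 50 nM rosiglitazone agonist during compound treatment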)
In short: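 We seeded GeneBLAzer HEK293 reporter cells at 3000 per well, allowed 6-6.5 h attachment at 37 C, then co-treated with test compound titrations and 50 nM rosiglitazone overnight (16 h). Inhibition was quantified from 460/530 nm emission ratios.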

[8] = target: Vitamin D3 receptor (Homo sapiens) (UniProt P11473); experiment: qHTS assay for small molecule antagonists of vitamin D receptor signaling (AID 588541; calls by dose curve;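 also: receptor activated by calcitriol during compound treatment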)
Sequence of Vitamin D3 receptor (Homo sapiens) (P11473 whole entry, looked up): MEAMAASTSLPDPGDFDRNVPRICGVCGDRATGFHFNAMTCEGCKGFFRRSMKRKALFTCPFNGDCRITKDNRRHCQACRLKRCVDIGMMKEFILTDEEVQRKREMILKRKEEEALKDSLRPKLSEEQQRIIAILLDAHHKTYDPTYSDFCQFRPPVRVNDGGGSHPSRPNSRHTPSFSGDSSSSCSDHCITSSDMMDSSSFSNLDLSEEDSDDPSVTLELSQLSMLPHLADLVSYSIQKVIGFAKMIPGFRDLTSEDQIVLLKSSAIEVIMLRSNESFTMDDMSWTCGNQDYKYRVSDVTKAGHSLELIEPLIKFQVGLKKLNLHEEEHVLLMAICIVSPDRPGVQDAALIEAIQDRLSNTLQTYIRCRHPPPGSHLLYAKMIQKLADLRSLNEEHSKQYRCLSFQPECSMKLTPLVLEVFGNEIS
In short: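 VDR-UAS-bla HEK293T cells (2000/well, 2% charcoal-stripped FBS) were treated with titrated compounds plus 1-alpha,25-dihydroxyvitamin D3 (50 nM or 3 nM final) for 16 h at 37 C. CCF4 beta-lactamase fluorescence was read; Hill fits gave IC50.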

[9] = target: Vitamin D3 receptor (Homo sapiens) (UniProt P11473); experiment: qHTS assay for small molecule agonists of vitamin D receptor signaling (AID 588543; calls by dose curve)
In short: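 Reporter cells (HEK293T, VDR-UAS-bla) were seeded in medium with 2% charcoal-stripped serum and incubated 5 h, then compounds in concentration series were added for 16 h at 37 °C. Stimulation was scaled between DMSO basal and 50 nM 1α,25-dihydroxyvitamin D3.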

NC(CCC(=O)N[C@@H](CS)C(=O)NCC(=O)O)C(=O)O (stereo partly drawn)
active: Potency (7G8) 0.708 µM | Potency (ATS189) 8.91 µM | Potency (CP297) 15.1 µM | Potency (DFO2036) 6.31 µM | Potency (DIV14) 3.01 µM | Potency (DIV17) 2.69 µM | Potency (GB4) 6.75 µM

COC1OC(CO)C(OC2OC(C(=O)O)C(OC3OC(COS(=O)(=O)O)C(OC4OC(C(=O)O)C(OC5OC(CO)C(OC6OC(C(=O)O)C(OC7OC(COS(=O)(=O)O)C(OC8OC(C(=O)O)=C[C@H](O)C8OS(=O)(=O)O)C(O)C7NC(C)=O)[C@@H](O)C6O)C(O)C5NC(C)=O)[C@@H](O)C4O)C(O)C3NC(C)=O)[C@@H](O)C2O)C(O)C1NC(C)=O (stereo partly drawn)
active: Potency (7G8) 7.08 µM | Potency (CP217) 10 µM
inactive: Potency (CP297)

C[C@@]12C=CC(=O)C=C1CCC1C3CC(O)[C@@](O)(C(=O)CO)[C@]3(C)CC(O)[C@]12F (stereo partly drawn)
inactive: Potency (7G8) | Potency (ATS189) | Potency (CP215) | Potency (CP217) | Potency (CP247) | Potency (CP250) | Potency (CP297) | Potency (DFO2036) | Potency (DIV14) | Potency (DIV17) | Potency (GB4)

CC1C2CCC3C4CC=C5CC(N(C)C)CC[C@@]5(C)C4CC[C@@]32CN1C (stereo partly drawn)
inactive: Potency (ATS189) | Potency (CP215) | Potency (CP217) | Potency (CP247) | Potency (CP250) | Potency (CP297) | Potency (DIV14) | Potency (DIV17) | Potency (GB4)

OCC1OC(n2cnc3c(=S)nc[nH]c32)C(O)C1O (stereo not drawn)
inactive: Potency (ATS189) | Potency (CP215) | Potency (CP217) | Potency (CP247) | Potency (CP250) | Potency (CP297) | Potency (DFO2036) | Potency (DIV14) | Potency (DIV17)

O=C(O)C1(O)C[C@H](O)C(O)[C@@H](O)C1 (stereo partly drawn)
inactive: outcome [1]

CC(=O)OCC(=O)[C@@]12OC3(CCCC3)OC1CC1C3CCC4=CC(=O)C=C[C@@]4(C)[C@]3(F)C(O)C[C@]12C (stereo partly drawn)
active: Potency (7G8) 11.2 µM
inactive: Potency (CP250)

CO[C@]12C(COC(N)=O)C3=C(C(=O)C(C)=C(N)C3=O)N1CC1NC12 (stereo partly drawn)
active: Potency (7G8) 0.708 µM | Potency (ATS189) 1.26 µM | Potency (CP217) 1.78 µM | Potency (CP247) 1.41 µM | Potency (CP250) 1.12 µM | Potency (DFO2036) 0.316 µM

NC(=O)NCCC[C@H](N)C(=O)O
inactive: outcome [1]

CCOC(=O)C1=CC(OC(CC)CC)C(NC(C)=O)C(N)C1 (stereo not drawn)
inactive: Potency (ATS189) | Potency (CP215) | Potency (CP217) | Potency (CP247) | Potency (CP250) | Potency (DFO2036)

CC(=O)OC1CCC2C3CCc4cc(O)ccc4C3CCC12C (stereo not drawn)
inactive: Potency (ATS189) | Potency (CP215) | Potency (CP217) | Potency (CP247) | Potency (CP250) | Potency (CP297) | Potency (DFO2036) | Potency (DIV14) | Potency (DIV17) | Potency (GB4)

C[C@@]12CCC(=O)C=C1C=CC1C2CC[C@]2(C)C1CC[C@@]21CCC(=O)O1 (stereo partly drawn)
inactive: Potency (CP215) | Potency (CP297) | Potency (DFO2036) | Potency (DIV17) | Potency (GB4)

CC1(C)S[C@H]2C(NC(=O)[C@@H](N)c3ccc(O)cc3)C(=O)N2[C@@H]1C(=O)O (stereo partly drawn)
inactive: Potency (7G8) | Potency (ATS189) | Potency (CP215) | Potency (CP217) | Potency (CP247) | Potency (CP250) | Potency (CP297) | Potency (DFO2036) | Potency (DIV14) | Potency (DIV17) | Potency (GB4)

CCC(=O)O[C@@]1(C(=O)CCl)C(C)CC2C3CCC4=CC(=O)C=C[C@@]4(C)[C@]3(F)C(O)C[C@]21C (stereo partly drawn)
active: Potency (7G8) 3.98 µM | Potency (DIV14) 13.5 µM | Potency (DIV17) 15.1 µM | Potency (GB4) 12 µM

COc1c(Cl)ccc(Cl)c1C(=O)O
inactive: outcome [2] | outcome [3] | outcome [5] | outcome [6] | outcome [7] | outcome [8] | outcome [9]
-7.82%: max response [4]
